Assay outcomes as filed in PubChem BioAssay.
TTR transcr act – TTR transcription activators in neuroblastoma reporter cells, primary screen, cell-based, luminescence, SH-SY5Y, TTR promoter Gaussia luciferase; 100% = recombinant luciferase protein wells; actives 1.3% (n = 92,000); activation, % at 16.7 µM;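 active = activation above the mean of all tested compounds plus 3 SD, cut at about 9.5% in these data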;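 note: cells exposed to compounds for one day before reading; 0% = median of all test compound wells on the plate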
Starred values were filed as active, the others as inactive. This is one part of a sample in which hits are shown more often than they occur.

SMILES | TTR transcr act
C[C@H](CO)N1C[C@H](C)[C@@H](CN(C)C(=O)c2cc(-c3ccccc3)on2)OCc2cnnn2CCCC1=O | 1.0
O=C(Nc1ccc2c(c1)OCCO2)NC12CC3CC(CC(C3)C1)C2 | -0.5
CCc1ccccc1NC(=O)C1CCCN1S(=O)(=O)c1ccc(-c2ccc(=O)[nH]n2)s1 (stereo not drawn) | 0.9
CCOC(=O)c1cc(NC(=O)Nc2ccc(OC)c(OC)c2)c(C)nc1C | -2.0
COc1cccc(OCc2cc(C(=O)N3CCN(C4CCCC4)CC3)no2)c1 | 0.8
CC(=O)c1ccc(NC(=O)Cn2nc(C)cc2C)cc1 | 10.2*
O=c1c2cc3cc4c(cc3nc2ncn1CCc1ccccc1)OCO4 | -0.3
CCCCCCCNC(=O)COc1ccc2c(c1)C(=O)CC(C)(C)O2 | -2.1
CN(C)CCNC(=O)NC1CCCCC1 | -0.2
Cc1ccc(N/C=C2\CCCCC2=O)c(C)c1 | 1.8
O=C(CSc1nnc(Cc2ccccc2)n1-c1cccc(Cl)c1)N1CCOCC1 | 22*
Cc1ccc(OCc2nc(-c3ccccn3)no2)c(Br)c1 | 14*
Cc1ccn2cc(-c3ccc(Br)cc3)nc2c1 | -2.7
COc1ccccc1N1CCN(S(=O)(=O)CCNC(=O)C2CCCC2)CC1 | -0.7
Cc1cc2[nH]c(=O)cc(-c3ccccc3)n2n1 | 1.1
Cc1ccc2c(COC(=O)c3ccccc3OC(F)F)cc(=O)oc2c1 | 1.1
CN1CCN(C2=C(Cl)C(=O)N(CCc3ccccc3)C2=O)CC1 | 4.6
C=C(C)Cn1c(Sc2nnc(C)s2)nc2c1c(=O)[nH]c(=O)n2C | 12*
CCC(c1nnc(SCC(=O)Nc2ccc(C(N)=O)cc2)n1Cc1ccccc1)N(C)C (stereo not drawn) | -0.4
COc1ccc(NS(=O)(=O)c2cccc(C(=O)O)c2)cc1 | 2.7
C=CC[C@@H](CC(=O)OC(C)(C)C)C(=O)OC[C@@H]1CCCN1C(=O)[C@H](CC=C)CC(=O)NCCO | -0.2
O=C1C2C3C=CC(CC3)C2C(=O)N1c1ccc(Br)cc1 (stereo not drawn) | 0.6
Cn1c(=O)cc(SCC(=O)NCc2ccco2)c2ccccc21 | 11*
CN1CCN(C(=O)C2CCN(S(=O)(=O)c3ccccc3[N+](=O)[O-])CC2)CC1 | 5.3
COC(=O)c1[nH]c2cc(OC)ccc2c1NC(=O)CCN1CCN(c2cccc(C)c2C)CC1 | 22*
SMILES | TTR transcr act
CC1=C(C(=O)Nc2cccc([N+](=O)[O-])c2)C2(CCC(C)CC2)OC1=O (stereo not drawn) | -1.8
Cc1nnc(NC(=O)CSc2ccc(-c3ccc(Cl)cc3)nn2)s1 | 0.1
CCc1ccc(S(=O)(=O)Nc2cccc(-c3ccc4nncn4n3)c2)s1 | 5.8
CC(Cc1ccccc1)N(C)C(=O)CN1C(=O)c2ccccc2C1=O (stereo not drawn) | -0.3
CCCCNC(=O)C1CCCN(S(=O)(=O)CC)C1 (stereo not drawn) | -1.4
C[C@]12C(=O)N(c3ccccc3)C(=O)N1[C@H]1c3ccccc3OC[C@@H]1[C@H]2c1ccccc1 | 10.7*
CCOCCCNCC(=O)Nc1ccccc1N1CCOCC1 | 20.7*
O=C1CCCCC1(CCc1ccncc1)CCc1ccncc1 | 0.4
Cc1cc(C)c(C(=O)C(C)OC(=O)C2=COCCO2)cc1C (stereo not drawn) | -1.0
CCCN(CCC)CCCNC(=O)C1c2cc(OC)c(OC)cc2C(=O)N(C)C1c1cccnc1 (stereo not drawn) | 0.5
C[C@H](NC(=O)[C@H]1N2C(=O)c3ccccc3C2SC1(C)C)C(=O)N1CCC[C@H]1C(=O)O (stereo partly drawn) | 58*
COc1ccc(NC(=O)C(NC(=O)CNC(C)=O)c2ccc(C)cc2)cc1 (stereo not drawn) | 29.4*
O=C(Cn1c(=O)oc2cc(S(=O)(=O)N3CCCC3)ccc21)N1CCCC1 | -0.6
CNC[C@H]1Oc2ccc(NC(=O)Cc3cn(C)c4ccccc34)cc2CC(=O)N([C@@H](C)CO)C[C@H]1C | 14.9*
OCCNc1nc2ccccc2nc1NCCO | 0.6
O=C(O)c1ccc(-n2nnnc2SCc2ccccc2F)cc1 | 0.5
CC1CN(C(=O)c2ccccc2OCc2ccccc2Cl)CC(C)O1 (stereo not drawn) | -1.0
O=C(OCC#CCSc1nnc(-c2cccc3ccccc23)o1)c1sccc1Cl | 0.2
CCC(OC(=O)c1ccco1)C(=O)NCc1ccc(OC)cc1 (stereo not drawn) | -1.2
Cc1c(CC(C)C)nc(N)c(C#N)c1-c1ccccc1 | 0.4
Cc1ccc(C)c(-n2c(CNc3ccc(F)cc3)nnc2SCC(N)=O)c1 | 3.2
Cn1nccc1NC(=O)Nc1ccc(Cl)cc1 | 3.7
COc1ccc(N(C(=O)CNC(=O)c2ccco2)C(C(=O)NC2CCCC2)c2ccncc2)cc1 (stereo not drawn) | -1.2
Cc1ccccc1C(=O)N1CCN=C1SCc1ccc([N+](=O)[O-])cc1 | -0.8
